About 410 targets per protein were measured; listed, in parts, are those with the strongest signals and a random draw of the rest.
Experiments:
Assay in all cases: glycan array binding signal (z-score within array); higher = stronger binding
Settings in all cases: glycan notation: IUPAC condensed, linker removed
[1] = molecular target: Man(a1-2)Man(a1-3)[Man(a1-2)Man(a1-6)]Man
Outline: (§1)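 Negative Z-scores can be read as non-binding. The Z-score is calculated within each array and then averaged across arrays of one protein sequence at different concentrations or buffers and across linkers. Arrays, 3228 in all, were curated from the Consortium for Functional Glycomics database and kept only where the protein sequence was available.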

[2] = molecular target: Man(a1-2)Man(a1-3)[Man(a1-2)Man(a1-6)]Man(a1-6)[Man(a1-2)Man(a1-2)Man(a1-3)]Man
Outline: as §1

[3] = molecular target: Man(a1-2)Man(a1-6)[Man(a1-3)]Man(a1-6)[Man(a1-2)Man(a1-2)Man(a1-3)]Man(b1-4)GlcNAc(b1-4)GlcNAc
Outline: as §1

[4] = molecular target: Man(a1-3)[Man(a1-6)]Man(a1-6)[Man(a1-3)]Man
Outline: as §1

[5] = molecular target: Neu5Ac(a2-3)Gal(b1-3)GalNAc(b1-3)Gal(a1-4)Gal(b1-4)Glc
Outline: as §1

[6] = molecular target: Neu5Ac(a2-3)Gal(b1-3)GlcNAc(b1-3)Gal(b1-3)GlcNAc
Outline: as §1

[7] = molecular target: Neu5Ac(a2-3)Gal(b1-3)GlcNAc6S
Outline: as §1

[8] = molecular target: Neu5Ac(a2-3)Gal(b1-3)[Fuc(a1-4)]GlcNAc
Outline: as §1

[9] = molecular target: Neu5Ac(a2-3)Gal(b1-3)[Fuc(a1-4)]GlcNAc(b1-3)Gal(b1-3)[Fuc(a1-4)]GlcNAc
Outline: as §1

[10] = molecular target: Neu5Ac(a2-3)Gal(b1-4)GlcNAc(b1-2)Man(a1-3)[Neu5Ac(a2-3)Gal(b1-4)GlcNAc(b1-2)Man(a1-6)]Man(b1-4)GlcNAc(b1-4)[Fuc(a1-6)]GlcNAc
Outline: as §1

[11] = molecular target: Neu5Ac(a2-3)Gal(b1-4)GlcNAc(b1-2)[Neu5Ac(a2-3)Gal(b1-4)GlcNAc(b1-6)]Man(a1-6)[Neu5Ac(a2-3)Gal(b1-4)GlcNAc(b1-2)Man(a1-3)][GlcNAc(b1-4)]Man(b1-4)GlcNAc(b1-4)GlcNAc
Outline: as §1

[12] = molecular target: Neu5Ac(a2-3)Gal(b1-4)GlcNAc(b1-3)Gal(b1-4)GlcNAc(b1-6)[Gal(b1-3)]GalNAc
Outline: as §1

[13] = molecular target: Neu5Ac(a2-3)Gal(b1-4)GlcNAc(b1-6)GalNAc
Outline: as §1

[14] = molecular target: Neu5Ac(a2-3)Gal(b1-4)[Fuc(a1-3)]GlcNAc6S
Outline: as §1

[15] = molecular target: Neu5Ac(a2-3)[GalNAc(b1-4)]Gal(b1-4)Glc
Outline: as §1

[16] = molecular target: Neu5Ac(a2-3)[GalNAc(b1-4)]Gal(b1-4)GlcNAc(b1-3)GalNAc
Outline: as §1

[17] = molecular target: Neu5Ac(a2-6)Gal(b1-4)GlcNAc(b1-2)Man(a1-3)[Neu5Ac(a2-6)Gal(b1-4)GlcNAc(b1-2)Man(a1-6)]Man(b1-4)GlcNAc(b1-4)[Fuc(a1-6)]GlcNAc
Outline: as §1

[18] = molecular target: Neu5Ac(a2-6)Gal(b1-4)GlcNAc(b1-3)Gal(b1-4)GlcNAc(b1-3)[Neu5Ac(a2-6)Gal(b1-4)GlcNAc(b1-3)Gal(b1-4)GlcNAc(b1-6)]GalNAc
Outline: as §1

[19] = molecular target: Neu5Ac(a2-6)Gal(b1-4)GlcNAc(b1-3)Gal(b1-4)[Fuc(a1-3)]GlcNAc(b1-3)Gal(b1-4)[Fuc(a1-3)]GlcNAc
Outline: as §1

[20] = molecular target: Neu5Ac(a2-6)Gal(b1-4)GlcNAc(b1-6)[Gal(b1-3)]GalNAc
Outline: as §1

[21] = molecular target: Neu5Ac(a2-6)Gal(b1-4)GlcNAc6S
Outline: as §1

[22] = molecular target: Neu5Ac(a2-6)GalNAc(b1-4)GlcNAc6S
Outline: as §1

[23] = molecular target: Neu5Ac(a2-8)Neu5Ac
Outline: as §1

[24] = molecular target: Neu5Ac(a2-8)Neu5Ac(a2-8)Neu5Ac
Outline: as §1

[25] = molecular target: Neu5Ac(a2-8)Neu5Ac(a2-8)Neu5Ac(a2-3)[GalNAc(b1-4)]Gal(b1-4)Glc
Outline: as §1

[26] = molecular target: Neu5Gc(a2-3)Gal(b1-3)[Fuc(a1-4)]GlcNAc
Outline: as §1

[27] = molecular target: Neu5Gc(a2-3)Gal(b1-4)GlcNAc
Outline: as §1

[28] = molecular target: Neu5Gc(a2-8)Neu5Ac(a2-3)Gal(b1-4)GlcNAc
Outline: as §1

B1: Pwp2 (Candida glabrata) (protein)
chain: MGSSHHHHHHSSGLVPRGSHMASKNPVELNNVCTFPNDYGRIPGFTVLVGRLGLLISASDYKELLRYPGAFLIATQDTMTTSPNFELTGFPFFTGLYGLTVFPLDLLVELRGYFVPPNSGQYTFTLSDSDDAAIIFLGNPSAFPCGDLQNWPKPSEEDITVTDHLFPSRTLYLIEGVAYPMRIAYYNGIGAGRLNAAFIDPSGTRHTNWEGYIWQYDPCSTCTYS
- glycan array binding signal (z-score) [1]: -0.477
- glycan array binding signal (z-score) [2]: -0.722
- glycan array binding signal (z-score) [3]: -0.467
- glycan array binding signal (z-score) [4]: 5.45
- glycan array binding signal (z-score) [5]: -0.307
- glycan array binding signal (z-score) [6]: -0.269
- glycan array binding signal (z-score) [7]: -0.456
- glycan array binding signal (z-score) [8]: 0.549
- glycan array binding signal (z-score) [9]: 4
- glycan array binding signal (z-score) [10]: 0.96
- glycan array binding signal (z-score) [11]: 4.22
- glycan array binding signal (z-score) [12]: 1.44
- glycan array binding signal (z-score) [13]: 4.01
- glycan array binding signal (z-score) [14]: 0.309
- glycan array binding signal (z-score) [15]: 0.443
- glycan array binding signal (z-score) [16]: 0.085
- glycan array binding signal (z-score) [17]: 1.79
- glycan array binding signal (z-score) [18]: -0.059
- glycan array binding signal (z-score) [19]: -0.077
- glycan array binding signal (z-score) [20]: 3.56
- glycan array binding signal (z-score) [21]: -0.426
- glycan array binding signal (z-score) [22]: 4.86
- glycan array binding signal (z-score) [23]: -0.04
- glycan array binding signal (z-score) [24]: -0.203
- glycan array binding signal (z-score) [25]: 0.537
- glycan array binding signal (z-score) [26]: -0.072
- glycan array binding signal (z-score) [27]: 0.982
- glycan array binding signal (z-score) [28]: -0.437

From the supplement of paper PMC8728848
